The sample as a whole holds a higher share of hits than the screen did.
Pf Dd2 growth = inhibitors of Plasmodium falciparum Dd2 growth; 4.3% of 120,000 active; Potency, µM (highest dose often 28.9 µM), for inactives: top-dose activity, negative = inhibition, most hits filed as inhibitors; AID 1347417; P. falciparum Dd2 growth, SYBR Green, 72 h; active = well fitted inhibition curve with a large enough effect;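 note: plate controls were DMSO vehicle for no effect and reference drug for full effect; nearly all actives have a fitted effect of over 65% in size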
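Infected erythrocytes (Dd2, 0.3% parasitemia, 2.5% hematocrit final) are added to compound in RPMI-1640/Albumax II medium, grown 72 h at 37C in low oxygen, then lysed with saponin/Triton-X containing SYBR Green and read by fluorescence.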
* = called active by the depositor; i = inactive; [ ] = remark or other dose. Potency is the fitted concentration of half-maximal effect.

SMILES	Pf Dd2 growth
COc1cc(Cl)c(C)cc1NC(=O)Cn1c2ncccc2c(=O)n1-c1ccccc1	1.3%
NC(=O)C1CCN(C(=O)c2ccc3c(c2)N(Cc2cccc(Cl)c2)C(=O)c2ccccc2S3(=O)=O)CC1	21.9%
Cc1ccccc1-n1c(/C=C/c2c(C)n(C)c3ccccc23)nc2ccccc2c1=O	2.82µM*
Cc1c(C(C)NC(=O)CN2CC(=O)NC2=O)cnn1-c1ccc(F)cc1F (stereo not drawn)	-16.8%
COCC(=O)N1CCC(OC2CCN(Cc3cccnc3)CC2)CC1	88.9%
CNC(=O)[C@@H]1CN(Cc2ccccc2OC(F)(F)F)C[C@H]1CO	6.4%
C#CCNC(=O)[C@@H]1Cc2cn(Cc3nccn3C)c3cccc(c23)[C@H](CC(C)C)N1	10µM*
NCCCC(=O)N1CCCC2(Cc3ccccc3CN2C(=O)c2ccccc2)C1 (stereo not drawn)	7.4%
CS(=O)(=O)Nc1ccc(C2(C(=O)NCCC3=CCCCC3)CCCCC2)cc1	-21.7%
Cc1nn(C)c(C)c1CNC(=O)C1CC(=O)N(c2n[nH]c3ccccc23)C1 (stereo not drawn)	-8.7%
O=C(NC1CC1)[C@@H]1CN(Cc2cc(F)c(F)cc2F)C[C@H]1CO	-21.8%
COc1ccccc1C(=O)NCCSc1c(C)[nH]c2ccccc12	14.8%
CCOC(=O)C1CCN(C(=O)c2ccc3c(c2)sc2nc(-c4ccc(OC)cc4)cn23)CC1	i
COc1ccc(-c2[nH]c3ccccc3c2SCCNC(=O)c2ccc(S(=O)(=O)N(C)C)cc2)cc1	7.94µM*
Cc1cccc(OCC(=O)N(Cc2ccc(N(C)C)cc2)Cc2ccco2)c1C	-4.2%
CCCCCSc1nnc2c(n1)[nH]c1c(C)cccc12	3.98µM*
COc1ccc(C(=O)NC2CCN(c3cc(-c4ccccc4)[nH]n3)C2)c(OC)c1 (stereo not drawn)	4.47µM*
CCCCn1c(CN2CCN(c3ccc(OC)cc3)CC2)nc2c1c(=O)[nH]c(=O)n2C	-19.5%
CN(CC(=O)N1CCc2c(c(-c3nncn3CC3CC3)nn2C)C1)S(=O)(=O)c1cnc[nH]1	i
Cc1ccccc1CC(=O)Nc1ccc2ncnc(N3CCCCC3)c2c1	i
CC1(C)[C@H](Cc2cc(COc3ccccc3)on2)C[C@@H]1NC(=O)Nc1ccccc1	10µM*
COc1ccc(-c2noc(-c3nc(-c4ccccn4)no3)n2)cc1	29.7%
CCN(CC)CCNC(=O)c1ccc2c(=O)n3nc(Nc4cccc(Cl)c4C)sc3nc2c1	5.62µM*
CCOC(=O)c1ccc(N2C(=O)c3[nH]nc(-c4ccc(C)cc4)c3C2c2cccs2)cc1 (stereo not drawn)	11.2µM*
Cc1ccc(C)c(NC(=O)CCCn2c(C)c3cnn(-c4ccccc4)c(=O)c3c2C)c1	-5.7%
SMILES	Pf Dd2 growth
Brc1ccc2nc(-c3ccccc3)c(Nc3ccc4c(c3)OCO4)n2c1	-12.7%
O=C(Nc1ccccc1)N[C@H]1CO[C@H]2[C@@H]1OC[C@@H]2Nc1nccc(C2CCCC2)n1	11.7%[44.1 µM]
CCOc1cccc(CNCCCSc2nnnn2C)c1	-4.3%
O=C1CCCCCN1C1CCN(Cc2ccc(OC(F)(F)F)cc2)CC1	i
Cc1ccoc1-c1nc2ccncc2[nH]1	-2.6%[44.1 µM]
CCCc1noc(-c2cn(C3CCN(C(=O)c4ccc(F)cc4)CC3)nn2)n1	i
COc1ccc(N2CCN(S(=O)(=O)c3ccc(-c4ccno4)cc3OC)CC2)cc1	53.6%
Cc1cccc(NC(c2ccccc2C)c2ccc3ccc(C)nc3c2O)n1 (stereo not drawn)	5.01µM*
CCn1cc(C(=O)NCc2ccccc2Cl)c(=O)c2cc(S(=O)(=O)N3CCOCC3)ccc21	-11.8%
Cc1ccc2[nH]c(=O)c(CCC(=O)NC3CCN(Cc4ccccc4)CC3)cc2c1	7.08µM*
Cc1ccnc(N2CCC(O)(c3ccc(F)cc3)CC2)n1	-24.0%
CC(C)C[C@@H]1N[C@H](C(=O)NCCCn2ccnc2)Cc2c[nH]c3cccc1c23	8.91µM*
Cc1c(C)n(C)c2ccc(C(=O)NCc3cccc(F)c3)cc12	0.2%
Cc1cccc(Cn2nnc3c(=O)[nH]c(C4CCN(C(=O)c5ccccc5F)CC4)nc32)c1	-18.4%
CN1CCC2(CC1)CN(C(=O)Cn1c(=O)oc3ccccc31)Cc1ccccc1O2	-1.2%
CCc1ccc(NC(=O)C2CCCN2S(=O)(=O)c2cccc3nsnc23)cc1 (stereo not drawn)	30.2%
COc1ccc(Nc2nc3c(S(=O)(=O)c4ccccc4)nnn3c3ccc(Cl)cc23)cc1OC	6.7%
Oc1ccc(-c2nc(C3CC3)nc3c2CCN(Cc2ccccn2)CC3)cc1	i
Cc1ccc(CNC(=O)c2c(Nc3ccccc3C)sc(C(=O)c3ccc(F)cc3)c2N)cc1	-17.2%
Cc1nc2cc(C(=O)NC3CCCCCC3)ccc2n1-c1ccc(Br)cc1	18.4%
O=C(NC1CCCC1)c1ccc2c(c1)N(Cc1ccccc1F)C(=O)c1ccccc1S2	i
COc1cccc(CN2CCCC3(COc4ccccc4C(=O)N3)C2)c1 (stereo not drawn)	11.2µM*
CCn1ccc(C(=O)N2CCc3c(nc(-c4ccc(OC)cc4)[nH]c3=O)C2)n1	-28.9%
CCN1C(=O)CCN(C(=O)CCOC)CC12CCOCC2	8.8%
O=C(Nc1ccc(F)cc1)C1CCN(c2cc(C(F)(F)F)ncn2)CC1	i
SMILES	Pf Dd2 growth
O=C(Nc1ccccc1)N1CCC(c2nn(-c3ccc(F)cc3)c(=O)[nH]2)CC1	i
Cc1ccccc1-c1noc(-c2ccc(N3CCCCC3)c([N+](=O)[O-])c2)n1	i
Cc1ccc(C)c(CN2CCC(CNC(=O)c3occc3C)C2)c1 (stereo not drawn)	-6.7%
COCc1nc(C2CCCN(C(=O)CC(C)C)C2)no1 (stereo not drawn)	33.1%
O=C(Nc1cccc(-c2nnc3n2CCCC3)c1)Nc1ccccc1F	8.1%
COc1ccccc1Nc1c2c(nc3ccc(NC(=O)c4cccc(OC)c4OC)cc13)CCCC2	5.62µM*
Cc1ccc(Cl)cc1N1CCN(C(=O)C2CCCN(Cc3nc(-c4cccc(Cl)c4)oc3C)C2)CC1 (stereo not drawn)	-4.0%
COCc1nnc2n1CCC(NC(=O)Cn1nc(C(F)(F)F)cc1C)CC2 (stereo not drawn)	41.2%
COc1ccc(CN2CCN(c3nc4ccccc4o3)CC2CCO)c(F)c1 (stereo not drawn)	-7.9%
CCCCCC(=O)Nc1ccc([C@H]2OCC(=O)N(Cc3nccn3C)[C@@H]2CO)cc1	-7.5%[44.1 µM]
Cc1ccc(Cn2cc(S(=O)(=O)c3ccccc3)c(=O)c3cc(F)c(N4CCOCC4)cc32)cc1	10µM*
Cc1cccc(N2CCN(C(=O)c3ccc4c(c3)N(C)C3CCCCCN3C4=O)CC2)c1 (stereo not drawn)	8.91µM*
COc1ccc(NC(=O)Cn2ccn(Cc3ccccc3)c(=O)c2=O)cc1Cl	14.5%
Cc1ccc(Cn2cc3c(n2)-c2c(oc(C(=O)Nc4ccc(F)cc4F)c2C)CC3)cc1	13.4%
CN1C[C@@H](NC(=O)c2ccco2)C[C@H]1c1nc(-c2cccnc2)no1	-26.5%[44.1 µM]
COCc1cc(C[C@@H]2C[C@H](NCc3cccnc3)C2(C)C)no1	-9.3%[44.1 µM]
COc1ccc(-c2noc(N3CCC(C(=O)Nc4ccc(F)cc4Cl)CC3)n2)cc1	38.0%
Cn1cccc1CN1CCC(N2CCOC2=O)CC1	3.6%[44.1 µM]
O=C1COc2ccc(Nc3cccc(F)c3)nc2CN1CCOc1ccccc1	-2.2%[44.1 µM]
CC(C)NC(=O)c1cnc2c(c1)N(C(=O)Cc1ccc(C(C)C)cc1)CCC2	i

Screens as filed in PubChem BioAssay.
